# According to PubChem BioAssay:
# Activity calls are given as the source filed them.
# Key:
# [1] = test system: PRMT1 (protein arginine N-methyltransferase 1); test: small molecules binding arginine methyltransferase PRMT1 – biochemical, small-molecule microarray, 635 nm fluorescence, primary screen (AID 1088); conditions: higher = more signal;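 note: binding of Prmt1 protein to compounds spotted on small-molecule microarray slides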
# [2] = growth effects on S. cerevisiae YJM789 – YJM789 clinical isolate, OD600, 24 h, basal, primary screen (AID 1089); conditions: higher = more signal, called active from +8 up or from −8 down;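 note: growth of clinical yeast isolate S. cerevisiae YJM 789 seeded 1000 cells per well; test concentration not given here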
# [3] = S. pombe growth modifiers, basal conditions – strain 972, OD600, 24 h, no modulator, primary screen (AID 1090);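 note: basal condition with compound alone and no growth modifier present; test concentration not given here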; conditions: S. pombe 972 growth, higher = more signal, called active from +8 up or from −8 down
# [4] = budding yeast growth modifiers under rapamycin – strain BY4716, OD600, 96 h, primary screen (AID 1091); note: test concentration not given here; conditions: S. cerevisiae BY4716 + rapamycin, higher = more signal, called active from +8 up or from −8 down
# [5] = target: Torsin-1A-interacting protein 2 (Homo sapiens) (UniProt Q8NFQ8); test: small molecules binding lysate-expressed LULL1 – cell lysate, human LULL1 lysate, 635/667 nm fluorescence, primary screen (AID 1092); conditions: small-molecule microarray, hLULL1 lysate binding, 635 nm fluorescence; higher = more signal;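 note: probe is lysate of COS7 cells overexpressing human LULL1; score merges per-feature 667 nm fluorescence with signal-to-noise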
# Chain of Torsin-1A-interacting protein 2 (Homo sapiens) (Q8NFQ8 whole entry, looked up): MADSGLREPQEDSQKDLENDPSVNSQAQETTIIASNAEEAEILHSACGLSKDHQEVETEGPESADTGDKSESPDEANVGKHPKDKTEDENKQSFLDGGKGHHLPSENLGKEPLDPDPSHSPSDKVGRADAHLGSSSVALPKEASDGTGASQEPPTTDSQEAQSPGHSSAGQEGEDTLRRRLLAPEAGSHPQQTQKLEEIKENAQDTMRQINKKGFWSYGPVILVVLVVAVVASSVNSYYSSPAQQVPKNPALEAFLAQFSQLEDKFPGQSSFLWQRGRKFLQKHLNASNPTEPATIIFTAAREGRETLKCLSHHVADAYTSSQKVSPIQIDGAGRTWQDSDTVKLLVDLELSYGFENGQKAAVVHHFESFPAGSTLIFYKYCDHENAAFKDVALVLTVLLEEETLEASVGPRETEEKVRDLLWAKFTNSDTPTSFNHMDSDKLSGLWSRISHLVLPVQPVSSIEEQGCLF
# [6] = optical density change of DRC41 E. coli – strain DRC41, OD650, 24 h, E. coli filamentation project, primary screen (AID 1093);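 note: MC1000 strain lacking acrAB efflux and sulA so SOS filamentation is blocked; test concentration not given here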; conditions: E. coli DRC41 growth, higher = more signal, called active from +8 up or from −8 down
# [7] = probe aLefty2 binding to arrayed compounds – biochemical, biotinylated probe, 635/667 nm fluorescence, primary screen (AID 1094); conditions: small-molecule microarray, higher = more signal;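 note: score merges spot fluorescence near 667 nm with spot signal-to-noise ratio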
# [8] = test system: Noggin (protein binding on small-molecule microarray); test: small molecules binding Noggin protein – biochemical, 635/667 nm fluorescence, primary screen (AID 1095); conditions: 635 nm fluorescence, higher = more signal;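 note: score merges 667 nm feature fluorescence with signal to noise over triplicate slides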
# [9] = target: Neurogenic locus notch homolog protein 3 (Homo sapiens) (UniProt Q9UM47); test: small molecules binding NOTCH3 protein – biochemical, 635/667 nm fluorescence, primary screen (AID 1096); conditions: small-molecule microarray, 635 nm fluorescence, higher = more signal
# Chain of Neurogenic locus notch homolog protein 3 (Homo sapiens) (Q9UM47 whole entry, looked up): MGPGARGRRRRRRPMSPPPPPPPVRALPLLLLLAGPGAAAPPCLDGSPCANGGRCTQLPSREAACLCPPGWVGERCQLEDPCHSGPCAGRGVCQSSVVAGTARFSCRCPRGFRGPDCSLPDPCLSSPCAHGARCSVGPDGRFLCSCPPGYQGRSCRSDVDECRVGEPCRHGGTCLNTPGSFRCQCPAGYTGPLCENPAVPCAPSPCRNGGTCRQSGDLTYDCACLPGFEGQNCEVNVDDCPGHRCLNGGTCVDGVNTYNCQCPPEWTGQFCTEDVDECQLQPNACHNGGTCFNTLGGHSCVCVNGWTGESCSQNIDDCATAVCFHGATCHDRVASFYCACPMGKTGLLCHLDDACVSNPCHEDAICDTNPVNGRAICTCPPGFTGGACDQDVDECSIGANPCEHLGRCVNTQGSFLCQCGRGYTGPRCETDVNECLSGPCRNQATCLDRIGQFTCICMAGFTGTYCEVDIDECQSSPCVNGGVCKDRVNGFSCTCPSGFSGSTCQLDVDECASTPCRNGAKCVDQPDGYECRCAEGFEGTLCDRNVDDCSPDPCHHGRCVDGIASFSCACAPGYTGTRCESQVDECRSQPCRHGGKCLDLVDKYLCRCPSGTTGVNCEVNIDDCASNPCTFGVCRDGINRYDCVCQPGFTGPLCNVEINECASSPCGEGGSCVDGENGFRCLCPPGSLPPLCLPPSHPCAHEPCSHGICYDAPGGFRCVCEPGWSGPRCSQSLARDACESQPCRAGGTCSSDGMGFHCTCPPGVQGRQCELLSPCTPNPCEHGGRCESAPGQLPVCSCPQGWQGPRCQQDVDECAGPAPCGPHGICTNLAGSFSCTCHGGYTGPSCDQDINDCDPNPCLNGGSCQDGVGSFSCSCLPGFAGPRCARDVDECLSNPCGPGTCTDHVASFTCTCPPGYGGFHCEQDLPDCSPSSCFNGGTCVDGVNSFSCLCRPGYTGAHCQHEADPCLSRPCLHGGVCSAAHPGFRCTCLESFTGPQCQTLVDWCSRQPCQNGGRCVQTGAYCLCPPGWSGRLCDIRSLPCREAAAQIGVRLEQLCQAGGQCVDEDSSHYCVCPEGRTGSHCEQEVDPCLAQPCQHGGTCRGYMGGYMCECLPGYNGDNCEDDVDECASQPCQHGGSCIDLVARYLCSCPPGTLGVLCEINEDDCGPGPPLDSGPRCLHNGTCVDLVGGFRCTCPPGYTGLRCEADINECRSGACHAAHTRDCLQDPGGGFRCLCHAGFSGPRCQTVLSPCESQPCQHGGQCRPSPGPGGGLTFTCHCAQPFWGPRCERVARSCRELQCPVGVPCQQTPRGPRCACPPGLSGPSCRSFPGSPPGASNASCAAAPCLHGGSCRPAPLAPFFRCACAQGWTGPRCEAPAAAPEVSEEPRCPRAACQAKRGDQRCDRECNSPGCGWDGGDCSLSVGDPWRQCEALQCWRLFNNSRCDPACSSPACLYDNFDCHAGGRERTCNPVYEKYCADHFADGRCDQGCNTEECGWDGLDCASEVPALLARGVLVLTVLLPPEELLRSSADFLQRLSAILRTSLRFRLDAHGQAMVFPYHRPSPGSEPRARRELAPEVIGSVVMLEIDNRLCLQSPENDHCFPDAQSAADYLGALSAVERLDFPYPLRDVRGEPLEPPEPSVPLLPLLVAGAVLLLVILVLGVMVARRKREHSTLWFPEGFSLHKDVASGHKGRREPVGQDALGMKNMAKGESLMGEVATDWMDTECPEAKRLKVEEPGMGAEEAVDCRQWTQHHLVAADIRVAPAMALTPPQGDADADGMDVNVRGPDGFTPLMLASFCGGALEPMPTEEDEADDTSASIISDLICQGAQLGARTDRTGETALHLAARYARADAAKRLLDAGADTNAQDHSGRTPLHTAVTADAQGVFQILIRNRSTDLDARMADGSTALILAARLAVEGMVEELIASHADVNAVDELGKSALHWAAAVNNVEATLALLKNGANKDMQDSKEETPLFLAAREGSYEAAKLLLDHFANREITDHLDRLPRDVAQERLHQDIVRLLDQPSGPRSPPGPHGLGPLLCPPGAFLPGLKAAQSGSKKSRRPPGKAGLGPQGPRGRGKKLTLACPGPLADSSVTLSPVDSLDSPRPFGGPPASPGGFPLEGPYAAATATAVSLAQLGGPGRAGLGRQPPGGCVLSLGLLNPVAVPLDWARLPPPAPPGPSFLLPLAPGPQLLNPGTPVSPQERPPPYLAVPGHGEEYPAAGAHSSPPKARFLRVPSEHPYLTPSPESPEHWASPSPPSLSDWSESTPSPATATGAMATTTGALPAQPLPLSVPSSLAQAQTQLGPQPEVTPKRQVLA
# [10] = probe aEGFR binding to arrayed compounds – biochemical, biotinylated probe, 635/667 nm fluorescence, primary screen (AID 1097); conditions: small-molecule microarray, higher = more signal;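 note: probe is a biotinylated anti-EGFR antibody binding compounds printed on slides; score combines fluorescence near 667 nm and signal to noise of each spot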
SMILES,composite z-score [1],z-score [2],z-score [3],z-score [4],composite z-score [5],z-score [6],composite z-score [7],composite z-score [8],composite z-score [9],composite z-score [10]
O=C1O[C@H](c2ccccc2)[C@H](c2ccccc2)N2[C@H]1[C@@H](C(=O)N1CCCCCCC1)[C@]1(C(=O)Nc3ccc(C#CC4=CCCCC4)cc31)[C@H]2c1ccc(OCCO)cc1,1.53,0.42 (inactive),-2.08 (inactive),2.79 (inactive),3.7,2.64 (inactive),1.72,1.72,1.02,1.07
CC(C)C[C@@H]1NC(=O)[C@H](C(C)C)NC(=O)[C@@]23C(=O)N[C@@H](Cc4ccccc4)C2[C@H](C)[C@@]2(C)O[C@H]2C3/C=C/CC/C=C/CNC1=O (stereo not given in full),1.55,-0.0106 (inactive),-0.328 (inactive),-0.522 (inactive),2.27,-0.215 (inactive),-0.0346,0.782,1.03,-0.096
CC(C)NC(=O)[C@@H]1c2ccccc2C(=O)N(C2Cc3ccccc3C2)[C@H]1c1ccc(CO)cc1,1.03,-0.14 (inactive),-0.0232 (inactive),-0.377 (inactive),2.33,1.28 (inactive),-0.0491,0.0941,0.436,-0.126
CCCC[C@@H]1C[C@H]1[C@@H](NC(=O)c1ccco1)c1ccc(-c2ccccc2)cc1,1.11,0.186 (inactive),0.316 (inactive),0.569 (inactive),-0.397,-1.45 (inactive),0.0682,0.61,0.234,0.0258
CC(C)C(O)C1C=CC2C(=O)N(c3ccccc3)C(=O)C2N1Nc1ccc([N+](=O)[O-])cc1 (stereo not given),0.118,0.307 (inactive),0.815 (inactive),0.834 (inactive),2.89,0.171 (inactive),0.0827,-0.0213,0.614,0.117
COc1ccc(C#Cc2ccc3c(c2)[C@]2(C(=O)N3)[C@H](C(=O)NC[C@H](O)c3ccccc3)[C@H]3C(=O)O[C@H](c4ccccc4)[C@H](c4ccccc4)N3[C@@H]2c2ccc(O)cc2)cc1,1.55,2.26 (inactive),0.984 (inactive),2.2 (inactive),2.98,-0.0198 (inactive),0.0078,0.904,0.729,0.0996
COC(=O)[C@@]1(CCS(=O)(=O)c2ccccc2)N=C(c2ccc(OCCCO)cc2)O[C@H]1c1ccccc1CN=[N+]=[N-],1.38,0.265 (inactive),1.18 (inactive),34.4 (active),3.01,0.706 (inactive),0.0054,0.338,1,0.127
C=C[C@H](C)[C@@H](OC(=O)Nc1ccc(OC)cc1)c1ccc(O)c2ccccc12,0.0444,-24.6 (active),-20.8 (active),-3.58 (inactive),1.63,0.431 (inactive),-0.266,0.823,0.0291,-0.275
CCC(CC)C(O)C1C=CC2C(=O)NC(=O)C2N1Nc1ccccn1 (stereo not given),-0.26,0.188 (inactive),1.22 (inactive),0.315 (inactive),1.35,-0.691 (inactive),0.0744,-0.441,-0.412,0.148
O=C(c1ccccc1)N1C(=O)[C@@]2(Cc3ccccc31)N=C(c1ccc(OCCCO)cc1)O[C@H]2c1ccccc1,1.55,-0.26 (inactive),-1.23 (inactive),1.74 (inactive),2.59,0.0877 (inactive),0.384,0.487,1.09,0.291
COc1ccc(C#Cc2ccc3c(c2)[C@]2(C(=O)N3)[C@H](c3ccccc3OCCO)N3[C@H](c4ccccc4)[C@H](c4ccccc4)OC(=O)[C@H]3[C@@H]2C(=O)Nc2nc3ccccc3s2)cc1,1.54,2.95 (inactive),1.47 (inactive),0.871 (inactive),1.95,0.0309 (inactive),0,0.785,1.09,-0.0549
COC(=O)[C@@]1(Cc2ccc(F)cc2)[C@H]2c3cc(C(=O)N4CCCC4)n(Cc4ccc(S(C)(=O)=O)cc4)c3C[C@H]2CN1C(=O)c1ccccc1,-0.0384,-0.13 (inactive),0.365 (inactive),1.48 (inactive),3.29,-1.02 (inactive),0.267,-0.771,1.02,0.123
C=C(COC)/C(=C/C[C@@H](OC(=O)c1ccncc1)c1ccc(CO)o1)c1cc(C(=O)OC)ccc1OC,1.53,0.102 (inactive),-0.262 (inactive),-0.127 (inactive),2,0.564 (inactive),-0.178,1.68,1.07,0.0878
C=C[C@H](CO[Si](CC)(CC)CC)N(Cc1ccc(OC(C)=O)c(OC)c1)S(=O)(=O)c1ccc(Br)cc1,0.87,-1.77 (inactive),-1.01 (inactive),0.196 (inactive),1.6,0.415 (inactive),0.476,-0.0715,-0.334,0.0819
CN(C)C(=O)[C@@]1(CCS(=O)(=O)c2ccccc2)COC(c2ccc(OCCCO)cc2)=N1,0.494,-0.126 (inactive),1.45 (inactive),0.546 (inactive),3.63,0.199 (inactive),-0.0258,-0.252,-0.136,0.36
